In PubChem BioAssay (NCATS) one finds caspase-3 activation, Potency and outcome data, which are given here for 15 molecules.

Assay [1] can be described thus: Cellular Toxicity (caspase-3) Jurkat (AID 655).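 Also: cells exposed to compound for 16 h at 37 °C before reading.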 Conditions: Jurkat caspase-3 activation, luminescence, DMSO = 0%, tamoxifen = 100%; at 92.2 µM (top of the series). In short, it runs like this: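 Caspase 3/7 activation is scored as increased luminescence in Jurkat cells cultured with compound for 16 hours in complete medium. AC50 values come from Hill fits of qHTS concentration-response data normalized to DMSO and 100 uM tamoxifen controls.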

Assay [2] is described as follows: Cellular Toxicity (caspase-3) HUV-EC-C (AID 656). Also: potency is read from the fitted curve at half-maximal effect. In short, it runs like this: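 Read-out: luminescence proportional to caspase 3/7 activity, measured 20 min after adding Caspase-Glo 3/7 reagent. Cells (HUV-EC-C) had received compound for 16 hr at 37°C. Increases relative to DMSO and 100 uM tamoxifen gave concentration-response AC50 values.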
Assay [3] can be described thus: Cellular Toxicity (caspase-3) SHSY5Y (AID 657). In short, it runs like this: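 Cells plated and incubated 5 h at 37 °C, dosed over a concentration range, incubated 16 h, then given Caspase-Glo 3/7 reagent for 1 h at room temperature before luminescence reading. Staurosporine (10 uM) defined full stimulation.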
Assay [4] can be described thus: Cellular Toxicity (caspase-3) BJ (AID 658).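 Also: 0% = DMSO basal and 100% = 10 µM staurosporine.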 In short, it runs like this: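 Readout: Caspase-Glo 3/7 luminescence increase in BJ cells after 16 hr treatment at 37 °C. Staurosporine and tamoxifen served as positive controls; AC50 values came from Hill modelling of data normalized to DMSO and 10 uM staurosporine.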
The nature of assay [5]: Cellular Toxicity (caspase-3) MRC-5 (AID 659). Also: potency is read from the fitted curve at half-maximal effect.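 As to caspase-3 activation: 0% = DMSO basal and 100% = 10 µM staurosporine.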 The note with it: Potency: caspase-3 activation. In short, it runs like this:
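Concentration-dependent caspase 3/7 activation is measured in human normal lung fibroblasts (MRC-5) following 16-hour treatment. AC50 values come from standard Hill-equation modeling of luminescence normalized to DMSO and 10 uM staurosporine.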

The nature of assay [6]: Cellular Toxicity (caspase-3) Mesangial (AID 660).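 Also: cells exposed to compound for 16 h before the caspase read.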 The note with it: mesangial cells, normalized: DMSO 0%, 100 µM tamoxifen 100%; at 91.7 µM (top of the series). The gist of the method: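 Human renal glomerular mesangial cells, 1000/well, 5 h at 37 C before 16 h compound treatment. Caspase-Glo 3/7 luminescence after 20 min; normalized to DMSO and 100 uM tamoxifen, AC50 from Hill fit.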

The nature of assay [7]: Cellular Toxicity (caspase-3) SK-N-SH (AID 661). Also: potency is read from the fitted curve at half-maximal effect.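 As to caspase-3 activation: 0% = DMSO basal and 100% = 10 µM staurosporine.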 The gist of the method:
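Human SK-N-SH neuroblastoma cells, 1500/well, were exposed to compounds for 16 hours at 37 °C. Caspase-Glo 3/7 luminescence was normalized to DMSO (basal) and 10 uM staurosporine (100%), and AC50 came from a Hill fit.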

Assay [8] in a line: Cellular Toxicity (caspase-3) H-4-II-E (AID 663).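 Also: cells exposed to compound for 16 hr before readout.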 Conditions: H-4-II-E rat hepatoma, scaled: DMSO 0%, 100 µM tamoxifen 100%; at 92.2 µM (top of the series). The gist of the method:
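Apoptosis induction is scored as increased luminescence from caspase 3/7 substrate cleavage in rat hepatoma H-4-II-E cells exposed to compound for 16 hr. Activity is scaled between DMSO and 100 uM tamoxifen.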

Assay [9] can be described thus: Cellular Toxicity (caspase-3) Hek293 (AID 664).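 Also: cells exposed to compound for 16 h at 37 °C before readout.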 Also: potency is read from the fitted curve at half-maximal effect. Conditions: HEK293 caspase-3 activation; caspase-3 activation: at 92.2 µM (top of the series), DMSO = 0%, 100 µM tamoxifen = 100%. The gist of the method:
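HEK293 cells in complete medium treated 16 h at 37 °C, then Caspase-Glo 3/7 luminescence read after 20 min at room temperature. Normalized to DMSO and 100 uM tamoxifen; AC50 from Hill fit of concentration-response.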

Assay [10] in a line: Cellular Toxicity (caspase-3) N2a (AID 665).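 Also: compound exposure lasted 16 h at 37 °C before readout.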 Also: potency is read from the fitted curve at half-maximal effect. The note with it: Potency: caspase-3 activation. The gist of the method:
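Mouse N2a neuroblastoma cells, 1500 per well, treated 16 h at 37 °C in complete medium; caspase-3/7 activity by Caspase-Glo luminescence after 1 h. Normalized to DMSO and 10 uM staurosporine; AC50 from Hill fits.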

Results filed as inconclusive are left out. The source made the active and inactive calls. Calls follow the shape of the dose curve; as a rule, active = well fitted curve in the direction sought with a large enough effect; inconclusive = small, poorly fitted or top-dose-only effect, or another doubt; inactive = no such curve, though single readings can be large; an effect the other way counts as inactive or inconclusive.

For `CN(C)CCC(c1ccccc1)c1ccccn1` (centres undefined), the caspase-3 activation was 1.03% (inactive) in assay [1], 0.331% (inactive) in [6] and 1.53% (inactive) in assay [8]. Further, the Potency entry in assay [2], in assay [5], in [7], in assay [9] and in assay [10] was “inactive” in each case. In addition, the molecule was called inactive in assay [3] and in assay [4].

Regarding `CC(=O)O[C@]1(C(C)=O)CC[C@H]2[C@@H]3C=C(Cl)C4=CC(=O)[C@@H]5C[C@@H]5[C@]4(C)[C@H]3CC[C@@]21C`, the figures for the caspase-3 activation in assay [1], in [6] and in assay [8] were 11.6% (inactive), -0.0763% (inactive) and 0.0575% (inactive), respectively. Moreover, the Potency result in [2], in assay [5], in assay [7], in assay [9] and in assay [10] was “inactive” in each case. Besides, the molecule was called inactive in assay [3] and in assay [4].

In the case of `CCCNC(=O)NS(=O)(=O)c1ccc(Cl)cc1`, the caspase-3 activation in assay [1] was -0.0991% (inactive); in [6], -0.968% (inactive); in assay [8] it was -0.479% (inactive). Further, the Potency result in [2], in [5], in assay [7], in [9] and in assay [10] was “inactive” each time. Besides, the outcome in [3] and in assay [4] was inactive.

As to `O=C(O)Cc1cccc2ccccc12`, the caspase-3 activation in [1] is 1.08% (inactive); in assay [6] it was 0.654% (inactive); in [8] it was 0.142% (inactive). Also, the Potency entry in assay [2], in assay [5], in assay [7], in assay [9] and in [10] was “inactive” throughout. The outcome in [3] and in [4] was inactive.

With `O=c1[nH]cnc2c1ncn2[C@H]1CC[C@@H](CO)O1`, the caspase-3 activation in assay [1] is 3.7% (inactive); in [6], -0.684% (inactive); in assay [8], 0.398% (inactive). Moreover, the Potency result in [2], in [5], in assay [7], in [9] and in [10] was “inactive” in each case. Besides, the outcome in assay [3] and in assay [4] was inactive.

For the molecule `CC1=C(/C=C/C(C)=C/C=C/C(C)=C/C(=O)Nc2ccc(O)cc2)C(C)(C)CCC1`, the values for the caspase-3 activation in [1], in [6] and in assay [8] were -0.319% (active), 91% (active) and 91.2% (active), respectively. Also, the Potency in assay [2], in [5], in [7], in assay [9] and in assay [10] was 31.6 µM (active) each time.

`CC(=O)c1ccc(S(=O)(=O)NC(=O)NC2CCCCC2)cc1`: the caspase-3 activation in [1] was 0.00348% (inactive); in assay [6] it was 0.0312% (inactive); in [8], 1.08% (inactive). The Potency entry in [2], in assay [5], in assay [7], in assay [9] and in assay [10] was “inactive” in each case. For the same molecule, the molecule was classed as inactive in assay [3] and in assay [4].

On to `O=c1cc(-c2ccc(O)cc2)oc2cc(O)cc(O)c12`, for which the caspase-3 activation was 8.24% (inactive) in [1], -2.47% (inactive) in assay [6] and 9.21% (inactive) in assay [8]. The Potency result in [2], in assay [5], in assay [7], in [9] and in [10] was “inactive” in each case. Moreover, the call in assay [3] and in assay [4] was inactive.

Turning to `O=C(O)c1cc(O)c2c(c1)C(=O)c1cccc(O)c1C2=O`, the values for the caspase-3 activation in [1], in [6] and in [8] were -6.3% (inactive), -1.07% (inactive) and 1.57% (inactive), respectively. Further, the Potency result in assay [2], in assay [5], in [7], in assay [9] and in assay [10] was “inactive” each time. In addition, the call in assay [3] and in assay [4] was inactive.

`O=C1NC(=O)C(c2ccccc2)(c2ccccc2)N1`: the results for the caspase-3 activation in [1], in [6] and in [8] were 1.33% (inactive), 0.351% (inactive) and 0.679% (inactive), respectively. In addition, the Potency entry in assay [2], in [5], in assay [7], in assay [9] and in [10] was “inactive” each time. For the same molecule, the molecule was called inactive in assay [3] and in [4].

On to `CC/C(=C(\c1ccccc1)c1ccc(OCCN(C)C)cc1)c1ccccc1`, for which, in assay [2], the Potency was 63.1 µM (active). Besides, the caspase-3 activation in assay [9] was 147% (active).

For the molecule `O=c1c(O)c(-c2ccc(O)cc2)oc2cc(O)cc(O)c12`, the results for the caspase-3 activation in [1] and in assay [6] were 1.17% (inactive) and -0.85% (inactive), respectively. The Potency entry in assay [2], in assay [5], in assay [7], in assay [9] and in assay [10] was “inactive” each time. The call in assay [3] and in [4] was inactive.

Take `CCn1cc(C(=O)O)c(=O)c2ccc(C)nc21`: the caspase-3 activation in assay [1] was 0.304% (inactive); in assay [6] it was -0.0498% (inactive); in assay [8], -0.698% (inactive). For the same molecule, the Potency result in assay [2], in assay [5], in assay [7], in assay [9] and in [10] was “inactive” in each case. Also, the call in assay [3] and in assay [4] was inactive.

On to `O=c1c(-c2ccc(O)cc2)coc2cc(O)ccc12`, for which the caspase-3 activation in [1] is -7.71% (inactive); in assay [6], -3.39% (inactive); in [8], -2.27% (inactive). Besides, the Potency result in assay [2], in assay [5], in assay [7], in [9] and in assay [10] was “inactive” throughout. Also, the molecule was classed as inactive in assay [3] and in assay [4].

As to `CCCCC1C(=O)N(c2ccccc2)N(c2ccccc2)C1=O`, the caspase-3 activation in assay [1] was 0.354% (inactive); in [6] it was 0.46% (inactive); in [8] it was 0.827% (inactive). Also, the Potency entry in [2], in [5], in assay [7], in assay [9] and in assay [10] was “inactive” each time. In addition, the call in assay [3] and in assay [4] was inactive.
